Experimental data: PubChem BioAssay (NCATS)
Results filed as inconclusive are left out. Activity calls are given as the source filed them. Unless noted, calls follow the shape of the dose curve; as a rule, active = well fitted curve in either direction with a large enough effect (not every such curve was filed as active); inconclusive = small, poorly fitted or top-dose-only effect, or another doubt; inactive = flat fitted curve, though single readings scatter.

Assays:
[1] = target: Lysosomal acid glucosylceramidase (Homo sapiens) (UniProt P04062); assay: Glucocerebrosidase-p2 (AID 348; in the data active = potency below about 10 µM; also: potency is read from the fitted curve at half-maximal effect); settings: purified GBA, blue fluorogenic substrate, 40 min
Chain of Lysosomal acid glucosylceramidase (Homo sapiens) (P04062 whole entry, looked up): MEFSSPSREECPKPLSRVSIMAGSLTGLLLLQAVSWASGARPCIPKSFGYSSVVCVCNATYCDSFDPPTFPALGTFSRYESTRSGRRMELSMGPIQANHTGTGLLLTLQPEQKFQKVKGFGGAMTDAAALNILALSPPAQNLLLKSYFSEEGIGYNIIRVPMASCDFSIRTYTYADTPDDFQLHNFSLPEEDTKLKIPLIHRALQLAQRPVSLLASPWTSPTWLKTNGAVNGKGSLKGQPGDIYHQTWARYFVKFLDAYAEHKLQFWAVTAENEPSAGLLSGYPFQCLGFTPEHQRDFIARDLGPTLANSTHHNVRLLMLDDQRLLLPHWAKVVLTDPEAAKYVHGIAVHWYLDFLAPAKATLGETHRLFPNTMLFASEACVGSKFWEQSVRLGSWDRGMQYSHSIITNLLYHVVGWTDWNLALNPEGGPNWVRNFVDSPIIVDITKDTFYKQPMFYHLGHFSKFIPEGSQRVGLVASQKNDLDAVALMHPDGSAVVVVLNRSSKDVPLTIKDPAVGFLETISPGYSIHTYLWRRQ
Method in brief: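 Normal human glucocerebrosidase (0.2 nM) with blue fluorogenic substrate (80 uM final) in citrate/phosphate pH 5.9 with 10mM sodium taurocholate, 0.01% tween-20; 40 min RT, NaOH/glycine stop; fluorescence Ex 365/Em 440; AC50 from a titration from 0.6 nM upwards.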

[2] = AP1 Signaling Pathway (AID 357); settings: ME-180 AP-1-bla reporter, EGF-induced, beta-lactamase ratio, 5 h; at 7.69 µM (top of the series) unless noted;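 also: ME-180 reporter cells stimulated with EGF at its EC50 level; % is scaled to controls: 0 for no effect and ±100 for the full control effect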
Method in brief: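 Read-out was the 460nm/530nm emission ratio (excitation 405nm) after CCF4 loading for 2.5 hours at room temperature. Cells carried an AP-1-driven beta-lactamase reporter, were stimulated with EC50 EGF plus compound for 5 hours, and AC50 values came from titrations.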

[3] = NFAT Signaling Pathway (AID 444); settings: Jurkat NFAT-bla M1, carbachol, beta-lactamase ratio, 5 h; at 7.69 µM (top of the series) unless noted;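 also: carbachol stimulus at about its EC50 of 1 µM final; % is scaled to controls: 0 for no effect and ±100 for the full control effect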
Method in brief: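 Jurkat cells with NFAT-driven β-lactamase reporter and co-expressed M1 receptor, stimulated with carbachol (final 1 uM, ~EC50), compound titration, 5 h at 37 °C. CCF4 loaded 1 h at RT; 460/530 nm ratio gave %activity and AC50.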

[4] = Stat Signaling Pathway (AID 446); settings: ME-180 SIE beta-lactamase reporter, IL-6 stimulated, 5 h; at 7.69 µM (top of the series) unless noted;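 also: ME-180 cervical cancer cells given 40 pM IL-6 alongside compound; SIE-controlled beta-lactamase reporter measured as 460/530 nm FRET emission ratio; % is scaled to controls: 0 for no effect and ±100 for the full control effect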
Method in brief: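 FRET read-out (405 nm excitation, 460/530 nm emission) of a beta-lactamase reporter under a STAT-inducible element in ME-180 cervical carcinoma cells. Cells with compound receive 40 pM IL-6 for 5 h. Values are normalised to AC90 stimulation and AC90 JAK-inhibitor controls.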

[5] = target: Glucocorticoid receptor (Homo sapiens) (UniProt P04150); assay: GR-GFP Redistribution (AID 450;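 active = compounds whose dose series gives a full or clear partial fitted curve of increased nuclear translocation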; also: potency is read from the fitted curve at half-maximal effect); settings: U2OS GR-GFP nuclear translocation, laser cytometry, 2 h
Chain of Glucocorticoid receptor (Homo sapiens) (P04150 whole entry, looked up, the tested form may be a part): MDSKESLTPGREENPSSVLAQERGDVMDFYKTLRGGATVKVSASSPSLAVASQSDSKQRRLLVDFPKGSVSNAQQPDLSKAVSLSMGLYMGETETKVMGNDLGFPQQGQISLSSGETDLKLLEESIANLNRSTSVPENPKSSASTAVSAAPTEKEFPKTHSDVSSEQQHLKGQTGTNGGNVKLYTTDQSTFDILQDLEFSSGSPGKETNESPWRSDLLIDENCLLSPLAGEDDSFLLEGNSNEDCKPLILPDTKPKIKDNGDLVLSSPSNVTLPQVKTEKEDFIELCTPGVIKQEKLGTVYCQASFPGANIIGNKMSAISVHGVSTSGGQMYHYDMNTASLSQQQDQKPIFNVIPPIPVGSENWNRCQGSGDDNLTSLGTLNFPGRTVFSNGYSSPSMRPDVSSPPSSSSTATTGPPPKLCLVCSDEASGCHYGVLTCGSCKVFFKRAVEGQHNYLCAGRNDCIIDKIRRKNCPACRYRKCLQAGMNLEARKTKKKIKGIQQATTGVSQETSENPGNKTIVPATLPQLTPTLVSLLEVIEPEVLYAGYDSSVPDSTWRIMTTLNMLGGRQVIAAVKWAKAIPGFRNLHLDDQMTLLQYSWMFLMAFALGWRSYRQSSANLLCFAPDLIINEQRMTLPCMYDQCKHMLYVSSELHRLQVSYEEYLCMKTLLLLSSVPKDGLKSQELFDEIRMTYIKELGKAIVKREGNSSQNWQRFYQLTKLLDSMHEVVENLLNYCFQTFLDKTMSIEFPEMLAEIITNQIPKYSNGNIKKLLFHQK

[6] = target: Glucocorticoid receptor (Homo sapiens) (UniProt P04150); assay: GR-EFC Redistribution (AID 451; calls by dose curve; also: potency is read from the fitted curve at half-maximal effect); settings: CHO-K1 GR-EFC translocation, beta-gal luminescence, 2 h
Method in brief: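 CHO-K1 cells expressing nuclear EA and GR-ED fragments of b-gal; compounds titrated up to 46 uM final, 2 h at 37 C. GR nuclear translocation read as complemented b-gal luminescence after 1 h RT detection.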

[7] = target: Mitogen-activated protein kinase 10 (Mus musculus) (UniProt Q61831); assay: JNK3 AlphaScreen Assay (AID 530); settings: JNK3 lysate, c-Jun phosphorylation; series mostly up to 11.4 µM;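 also: kinase came from lysate of stimulated human HepG2 cells; signal reports phosphorylation of biotinylated GST-cJun 1-79 at Ser73 with 10 µM ATP; % is scaled to controls: 0 for no effect and ±100 for the full control effect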
Method in brief: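 HepG2 lysate (IL-1b/TNFa pre-activated) + biotin-GST-cJun 1-79 + anti-pSer73 cJun; cpd titration, 15 min RT; ATP 10 uM start; Tris pH 7.6, MgCl2, DTT, vanadate; beads in EDTA buffer; AlphaScreen.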

[8] = target: 3',5'-cyclic-AMP phosphodiesterase 4B (Homo sapiens) (UniProt Q07343); assay: qHTS Assay for Inhibitors of PDE-IV (AID 607; active = well fitted activation curve with a large enough effect in the main read-out, with a control signal flat, not every such curve was filed as active; also: % of control where 0% means no effect); settings: HEK293 ACTOne CNG channel cells, membrane potential fluorescence; series mostly up to 22.9 µM
Chain of 3',5'-cyclic-AMP phosphodiesterase 4B (Homo sapiens) (Q07343 whole entry, looked up): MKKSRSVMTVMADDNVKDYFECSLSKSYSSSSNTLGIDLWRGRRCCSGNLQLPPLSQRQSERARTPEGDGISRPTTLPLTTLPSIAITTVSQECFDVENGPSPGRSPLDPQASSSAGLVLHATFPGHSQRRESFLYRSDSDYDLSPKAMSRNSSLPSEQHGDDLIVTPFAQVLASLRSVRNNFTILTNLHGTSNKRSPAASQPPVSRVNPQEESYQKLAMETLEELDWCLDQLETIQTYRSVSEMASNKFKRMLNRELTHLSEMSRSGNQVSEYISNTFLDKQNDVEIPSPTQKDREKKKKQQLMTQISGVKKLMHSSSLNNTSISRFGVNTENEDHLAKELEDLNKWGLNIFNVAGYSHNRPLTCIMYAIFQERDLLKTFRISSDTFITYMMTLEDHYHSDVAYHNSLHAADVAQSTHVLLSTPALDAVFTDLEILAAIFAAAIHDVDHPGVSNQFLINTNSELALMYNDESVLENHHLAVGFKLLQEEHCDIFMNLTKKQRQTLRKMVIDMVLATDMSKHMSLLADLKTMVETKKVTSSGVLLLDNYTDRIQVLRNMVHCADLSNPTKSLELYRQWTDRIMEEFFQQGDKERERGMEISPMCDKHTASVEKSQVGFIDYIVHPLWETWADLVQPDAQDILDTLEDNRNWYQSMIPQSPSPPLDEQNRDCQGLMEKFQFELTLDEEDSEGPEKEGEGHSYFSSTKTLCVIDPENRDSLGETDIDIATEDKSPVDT
Method in brief: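 Cell-based read-out of cAMP via a modified cyclic nucleotide-gated channel and membrane potential dye (535/590 nm) in HEK293 cells expressing PDE4 endogenously. Compounds tested up to 22.9 uM final; 100 uM RO 20-1724 reference.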

[9] = qHTS Assay for Identification of Small Molecule Agonists for Hypoxia Response Element Signaling Pathway (AID 914; active = well fitted activation curve with a large enough effect in the signal ratio, with a control signal flat, not every such curve was filed as active; the % refers to the signal ratio; also: % of control where 0% means no effect); settings: ME-180 (cervical carcinoma) HRE-bla reporter, beta-lactamase ratio, CoCl2, 17 h; activation: hits give high values
Method in brief: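 In Opti-MEM containing 0.5% dialyzed FBS and 10 mM HEPES, ME-180 HRE-bla cells received a compound titration and EC50 CoCl2. They were incubated 17 hours, then CCF4-loaded 2.5 hours at room temperature before ratio reading.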

[10] = target: Cytochrome P450 3A4 (Homo sapiens) (UniProt P08684); assay: qHTS Assay for Activators of Cytochrome P450 3A4 (AID 885; active = well fitted curve in the direction sought with a large enough effect; an effect the other way counts as inactive or inconclusive; also: nearly all actives have a fitted effect of over 65% in size); settings: recombinant CYP3A4, Luciferin-PPXE luminescence, 60 min; series mostly up to 11.4 µM
Chain of Cytochrome P450 3A4 (Homo sapiens) (P08684 whole entry, looked up): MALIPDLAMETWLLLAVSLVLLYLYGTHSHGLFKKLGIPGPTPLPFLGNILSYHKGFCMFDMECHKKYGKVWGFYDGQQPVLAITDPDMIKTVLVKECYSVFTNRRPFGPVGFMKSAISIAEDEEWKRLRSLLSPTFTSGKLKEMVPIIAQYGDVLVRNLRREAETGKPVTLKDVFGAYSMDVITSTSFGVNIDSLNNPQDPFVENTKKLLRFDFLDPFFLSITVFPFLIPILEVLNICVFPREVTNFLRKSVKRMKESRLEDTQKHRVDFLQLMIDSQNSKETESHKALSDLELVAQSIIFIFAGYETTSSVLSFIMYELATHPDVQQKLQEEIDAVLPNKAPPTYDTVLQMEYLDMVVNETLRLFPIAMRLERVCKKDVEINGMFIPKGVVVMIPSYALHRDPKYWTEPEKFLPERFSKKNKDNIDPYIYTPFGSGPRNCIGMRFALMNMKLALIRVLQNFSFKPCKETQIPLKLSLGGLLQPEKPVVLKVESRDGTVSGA
Method in brief: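 Luminescent readout of luciferin formed from 25 uM Luciferin-PPXE (KM level) by 20 nM CYP3A4 in 200 mM KPO4, with 60 min NADPH-driven reaction at room temperature after 10 min compound exposure. Ketoconazole (57 uM) defined 100% inhibition.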

[11] = Confirmation and Secondary Assay for Modulators of Hemoglobin Beta Chain Splicing at IVS2 654 locus (AID 910; active = well fitted curve in the direction sought with a large enough effect; an effect the other way counts as inactive or inconclusive;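 also: HeLa cells stably carrying EGFP split by mutant beta-globin IVS2-654 intron; % of control where 0% means no effect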); settings: HeLa EGFP-654 splicing reporter, GFP fluorescence, 48 h; series mostly up to 38.3 µM
Method in brief: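 HeLa cells stably expressing EGFP interrupted by β-globin IVS2-654 intron, seeded overnight in Opti-MEM/2% FCS, then treated 2 days at 37 °C. Restored splicing read as total peak GFP intensity per well by laser scanning cytometry (488 nm excitation, 500–520 nm emission); 500 nM antisense PNA as control.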

[12] = Confirmation and Secondary Assay for Modulators of Hemoglobin Beta Chain Splicing at IVS2 705 locus (AID 930; active = well fitted curve in the direction sought with a large enough effect; an effect the other way counts as inactive or inconclusive;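 also: HeLa cells stably expressing the EGFP-705 splicing reporter; GFP fluorescence per well restored by corrected splicing of the IVS2-705 intron in EGFP; % of control where 0% means no effect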); settings: HeLa EGFP-705 splicing reporter, GFP fluorescence, 48 h; series mostly up to 38.3 µM
Method in brief: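 Per-well GFP, captured at 1 x 8 µm resolution with 488 nm excitation, served as the read-out for HeLa EGFP-705 cells incubated 2 days with test compound versus DMSO.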

O=C(O)[C@@H]1CCCN1Cc1ccc2c(c1)OCO2
inactive: Potency [1] > 11.4 µM | activity change, negative = inhibition [2] 2.76% | activity change, negative = inhibition [3] 10.2% | activity, negative = inhibition [4] 0.869% | Potency [5] > 46 µM | Potency [6] > 9.22 µM | Potency [7] | Potency [8] | activation [9] 7.45%

CC(C)CNc1nc2ncnc(N)c2[nH]1
inactive: Potency [1] > 11.4 µM | activity change, negative = inhibition [2] 5.51% | activity change, negative = inhibition [3] 1.95% | activity, negative = inhibition [4] -10.8% | Potency [5] > 46 µM | Potency [6] > 9.22 µM | Potency [7] | Potency [8] | activation [9] 10.3%

O=S(=O)(O)c1ccc2c(N=Nc3c(O)ccc4ccccc34)cccc2c1
inactive: Potency [1] > 11.4 µM | activity change, negative = inhibition [2] -13.3% | activity change, negative = inhibition [3] -11.8% | activity, negative = inhibition [4] -5.48% | Potency [5] > 46 µM | Potency [6] > 9.22 µM | Potency [8]

CC(C)(CO)N1CCN(C(=S)Nc2ccccc2)CC1
inactive: Potency [1] > 11.4 µM | activity change, negative = inhibition [2] 7.77% | activity change, negative = inhibition [3] 17.5% | activity, negative = inhibition [4] -2.59% | Potency [5] > 46 µM | Potency [6] > 9.22 µM | Potency [7] | Potency [8] | activation [9] 10%

O=S(=O)(O)c1ccc2c(N=Nc3cccc4ccccc34)c(O)c(S(=O)(=O)O)cc2c1
inactive: Potency [1] > 11.4 µM | activity change, negative = inhibition [2] -5.27% | activity change, negative = inhibition [3] -7.38% | activity, negative = inhibition [4] -0.528% | Potency [5] > 46 µM | Potency [6] > 9.22 µM | Potency [8]

O=C(O)CCCc1ccc2ccccc2c1
inactive: Potency [1] > 11.4 µM | activity change, negative = inhibition [2] -3.28% | activity change, negative = inhibition [3] -9.96% | activity, negative = inhibition [4] 3.96% | Potency [5] > 46 µM | Potency [6] > 9.22 µM | Potency [7] | Potency [8] | activation [9] -6.23%

O=C(O)c1cccc(N=Nc2c(S(=O)(=O)O)ccc3c2C(=O)c2ccccc2C3=O)c1O
inactive: Potency [1] > 11.4 µM | activity change, negative = inhibition [2] 9.86% | activity change, negative = inhibition [3] -3.54% | activity, negative = inhibition [4] -9.02% | Potency [5] > 46 µM | Potency [6] > 9.22 µM | Potency [8]

CS(=O)(=O)Nc1cccc(-c2nc(NCc3cccnc3)c3ccccc3n2)c1
inactive: Potency [1] > 11.4 µM | activity change, negative = inhibition [2] -19.8% | activity change, negative = inhibition [3] 23.6% | activity, negative = inhibition [4] -19.5% | Potency [5] > 46 µM | Potency [6] > 46 µM | Potency [7] | Potency [10] | outcome [11] | outcome [12]
